The AC50 is the midpoint of the concentration-response curve, whichever way the signal moves.

Where “and” joins values, the source holds several entries; their conditions need not be identical. Equal entries are not always repeated. Calls of active or inactive are those of the source. The calls were made as follows: active = hit-call score of the fitted dose curve at least 0.9, where 1 is the maximum; inactive = score below 0.9.

Read-out in test [1]: Human Leukocyte Antigen - DR isotype (HLADR), HLA-DRA (gene 3122)
Briefly: BSK_CASM3C_HLADR: BioMAP Diversity Plus: CASM3C Assay for Human Leukocyte Antigen - DR isotype (HLADR) Biomarker Activity (AID 2283043).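 Also: cell-surface HLA-DR protein level quantified by ELISA.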 Particulars: primary human coronary artery smooth muscle cells; actives raise or lower the signal.

Read-out in test [2]: Monocyte Chemoattractant Protein-1 (MCP1), CCL2 (gene 6347)
Briefly: BSK_CASM3C_MCP1: BioMAP Diversity Plus: CASM3C Assay for Monocyte Chemoattractant Protein-1 (MCP1) Biomarker Activity (AID 2283046). The following applies: primary human coronary artery smooth muscle cells; actives raise or lower the signal.

The nature of test [3]: BSK_CASM3C_Proliferation: Cell Proliferation Assessment in the BioMAP Diversity Plus: CASM3C Assay (AID 2283047).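 Also: sulforhodamine B total protein stain as relative cell number at 560 nm; sub-confluent cells exposed 48 h before staining; fitted both ways against DMSO so gain or loss of cell number.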 Particulars: primary human coronary artery smooth muscle cells.
Read-out in test [4]: Tissue Factor, F3 (gene 2152)
Description: BSK_CASM3C_TissueFactor: BioMAP Diversity Plus: CASM3C Assay for Tissue Factor Biomarker Activity (AID 2283052).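 Also: cell surface tissue factor protein level read by ELISA.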 Particulars: primary human coronary artery smooth muscle cells; actives raise or lower the signal.

Read-out in test [5]: Interferon-gamma inducible Protein 10 (IP10), CXCL10 (gene 3627)
Description: BSK_hDFCGF_IP10: BioMAP Diversity Plus: hDFCGF Assay for Interferon-gamma inducible Protein 10 (IP10) Biomarker Activity (AID 2283053). Particulars: primary human foreskin fibroblasts; actives raise or lower the signal. The procedure, abridged: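 ELISA read-out of IP-10 (CXCL10) from primary human skin fibroblasts, 24 h after compound addition. Gain or loss of signal versus DMSO baseline, bidirectional curve fitting.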

Read-out in test [6]: Epidermal growth factor receptor (EGFR), EGFR (gene 1956)
Briefly: BSK_hDFCGF_EGFR: BioMAP Diversity Plus: hDFCGF Assay for Epidermal growth factor receptor (EGFR) Biomarker Activity (AID 2283057). Particulars: primary human foreskin fibroblasts; actives raise or lower the signal. In a few lines: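 ELISA readout of EGFR on human dermal fibroblasts (primary foreskin cells), 24 h post-dosing; bidirectional curve fit vs DMSO baseline, gain or loss of signal scored.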

Read-out in test [7]: Interleukin-8 (IL8), CXCL8 (gene 3576)
Briefly: BSK_hDFCGF_IL8: BioMAP Diversity Plus: hDFCGF Assay for Interleukin-8 (IL8) Biomarker Activity (AID 2283058). The following applies: primary human foreskin fibroblasts; actives raise or lower the signal. The procedure, abridged: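 IL-8 levels read by ELISA at 24 hours after dosing human skin fibroblast cultures. Parallel SRB staining assessed overt cytotoxicity, and gain or loss of signal was fitted against DMSO control.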

Test [8] in a line: BSK_hDFCGF_Proliferation: Cell Proliferation Assessment in the BioMAP Diversity Plus: hDFCGF Assay (AID 2283059).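 Also: curves fitted for both rise and fall of signal versus DMSO baseline.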 Particulars: primary human foreskin fibroblasts. The procedure, abridged:
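Total protein read at 560 nm after 0.1% SRB staining of TCA-fixed human skin fibroblasts, […]. Activity is fitted in both directions relative to DMSO as baseline.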

Test [9] in a line: BSK_hDFCGF_SRB: Viability Assessment in the BioMAP Diversity Plus: hDFCGF Assay (AID 2283061).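 Also: cells exposed to compound for 24 h before the read.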 Particulars: primary human foreskin fibroblasts. In a few lines:
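Viability was read as total protein: after 10% TCA fixation, wells were stained with 0.1% sulforhodamine B and read at 560 nm. Primary human foreskin fibroblasts were dosed for 24 h, with bidirectional fitting versus DMSO.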

Read-out in test [10]: TIMP metallopeptidase inhibitor 1 (TIMP1), TIMP1 (gene 7076)
Briefly: BSK_hDFCGF_TIMP1: BioMAP Diversity Plus: hDFCGF Assay for TIMP metallopeptidase inhibitor 1 (TIMP1) Biomarker Activity (AID 2283062). The following applies: primary human foreskin fibroblasts; actives raise or lower the signal. The procedure, abridged:
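TIMP-1 measured by ELISA 24 h after chemical dosing of primary human skin fibroblasts, with gain or loss fitted relative to DMSO. Parallel SRB staining (560 nm) monitored overt cytotoxicity.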

Read-out in test [11]: Monokine induced gamma interferon (MIG), CXCL9 (gene 4283)
Briefly: BSK_hDFCGF_MIG: BioMAP Diversity Plus: hDFCGF Assay for Monokine induced gamma interferon (MIG) Biomarker Activity (AID 2283063). The following applies: primary human foreskin fibroblasts; actives raise or lower the signal. In a few lines:
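Human primary foreskin fibroblasts in the hDFCGF system, exposed to test chemical for 24 h; MIG measured by ELISA. Bidirectional curve fitting against DMSO negative control as activity baseline.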

Read-out in test [12]: Matrix Metallopeptidase 1 (MMP1), MMP1 (gene 4312)
Briefly: BSK_hDFCGF_MMP1: BioMAP Diversity Plus: hDFCGF Assay for Matrix Metallopeptidase 1 (MMP1) Biomarker Activity (AID 2283064). The following applies: primary human foreskin fibroblasts; actives raise or lower the signal. In a few lines:
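MMP1 levels quantified by ELISA 24 h after dosing human dermal fibroblast cultures, with parallel SRB total-protein staining for overt cytotoxicity. Data fitted in both directions against DMSO baseline.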

Read-out in test [13]: Vascular cell adhesion molecule 1 (VCAM1), VCAM1 (gene 7412)
Briefly: BSK_hDFCGF_VCAM1: BioMAP Diversity Plus: hDFCGF Assay for Vascular cell adhesion molecule 1 (VCAM1) Biomarker Activity (AID 2283065).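 As to AC50: VCAM-1 protein level quantified by ELISA after 24 h chemical exposure.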 Particulars: primary human foreskin fibroblasts; actives raise or lower the signal. In a few lines: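 ELISA readout of VCAM-1 on human dermal fibroblast primary cultures, 24 h after chemical exposure. Gain or loss of signal fitted in both directions against DMSO baseline.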

Read-out in test [14]: Plasminogen activator inhibitor-1 (PAI1), SERPINE1 (gene 5054)
Briefly: BSK_hDFCGF_PAI1: BioMAP Diversity Plus: hDFCGF Assay for Plasminogen activator inhibitor-1 (PAI1) Biomarker Activity (AID 2283066). Particulars: primary human foreskin fibroblasts; actives raise or lower the signal. The procedure, abridged:
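ELISA readout of PAI-1 from primary human skin fibroblast cultures, 24 h after compound addition. Gain or loss of signal was fitted bidirectionally against DMSO baseline.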

Read-out in test [15]: Interferon-gamma inducible Protein 10 (IP10), CXCL10 (gene 3627)
Briefly: BSK_KF3CT_IP10: BioMAP Diversity Plus: KF3CT Assay for Interferon-gamma inducible Protein 10 (IP10) Biomarker Activity (AID 2283068). The following applies: primary human keratinocytes with fibroblasts; actives raise or lower the signal. The procedure, abridged:
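Human keratinocyte plus foreskin fibroblast primary co-culture exposed to test chemical for 24 h; IP-10 measured by ELISA. Concentration-response fitted bidirectionally against DMSO control as baseline.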

Read-out in test [16]: Transforming growth factor beta 1 (TGFb1), TGFB1 (gene 7040)
Briefly: BSK_KF3CT_TGFb1: BioMAP Diversity Plus: KF3CT Assay for Transforming growth factor beta 1 (TGFb1) Biomarker Activity (AID 2283072). Particulars: primary human keratinocytes with fibroblasts; actives raise or lower the signal. In a few lines:
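Read-out: ELISA for TGF-b1 in keratinocyte/foreskin fibroblast human skin co-culture, 24 h after dosing; bidirectional curve fit vs DMSO baseline; gain or loss of signal scored.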

Read-out in test [17]: urokinase plasminogen activator (uPA), PLAU (gene 5328)
Briefly: BSK_KF3CT_uPA: BioMAP Diversity Plus: KF3CT Assay for urokinase plasminogen activator (uPA) Biomarker Activity (AID 2283075). The following applies: primary human keratinocytes with fibroblasts; actives raise or lower the signal. In a few lines:
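ELISA read-out of uPA 24 h after dosing human skin keratinocytes co-cultured with foreskin fibroblasts. Signal change fitted both ways relative to DMSO; sulforhodamine B on parallel cultures marks overt cytotoxicity.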

Read-out in test [18]: CD40, CD40 (gene 958)
Description: BSK_LPS_CD40: BioMAP Diversity Plus: LPS Assay for CD40 Biomarker Activity (AID 2283076). Particulars: primary human HUVEC with PBMC; actives raise or lower the signal. In a few lines:
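In the LPS system of human endothelial cells with peripheral blood mononuclear cells, CD40 levels were read by ELISA 24 h post-treatment. Signal changes in either direction were fitted against the DMSO baseline, with parallel SRB protein staining.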

Test [19] is described as follows: BSK_LPS_SRB: Viability Assessment in the BioMAP Diversity Plus: LPS Assay (AID 2283079).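 Also: total protein by sulforhodamine B absorbance as a cytotoxicity measure; measured one day after compound addition.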 Particulars: primary human HUVEC with PBMC. The procedure, abridged: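 SRB viability endpoint: cells fixed with 10% TCA, stained with 0.1% SRB, read at 560 nm, 24 h post-dose. HUVEC/PBMC co-culture; signal change in either direction scored relative to DMSO.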
Read-out in test [20]: Macrophage colony-stimulating factor (MCSF), CSF1 (gene 1435)
Description: BSK_LPS_MCSF: BioMAP Diversity Plus: LPS Assay for Macrophage colony-stimulating factor (MCSF) Biomarker Activity (AID 2283083). The following applies: primary human HUVEC with PBMC; actives raise or lower the signal. In a few lines:
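Bidirectional fitting against DMSO was applied to M-CSF levels read by ELISA at 24 h post-dose. The system pairs human umbilical vein endothelium with peripheral blood mononuclear cells; parallel SRB staining tracked cytotoxicity.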

`O=C1C=CC(=O)C=C1`: the AC50 was 10.9 µM (active) and 20 µM (active) in [1]; 30.4 µM (active) and 15.2 µM (active) in [3]; 16.8 µM (active) and 23.7 µM (active) in [5]; 11.2 µM (active) and 2.81 µM (active) in test [8]; 36.3 µM (active) and 12.7 µM (active) in [9]; 20 µM (active) and 13.2 µM (active) in test [10]. Also, the AC50 was 11.2 µM (active) and 28.8 µM (active) in test [11]; 32.2 µM (active) and 26.5 µM (active) in test [12]; 19 µM (active) and 12.8 µM (active) in test [13]; 20 µM (active) and 19.2 µM (active) in test [14]; 27.8 µM (active) and 24.1 µM (active) in test [15]; 29.9 µM (active) and 12.4 µM (active) in test [16]. In addition, the AC50 in test [17] was 30.9 µM (active) and 30.6 µM (active); in test [18] it was 12.3 µM (active) and 20 µM (active); in [20], 20 µM (active) and 28.7 µM (active). Besides, the outcome in [2], in test [4], in test [6], in [7] and in [19] was inactive.
Consider `C=CCN(CC=C)C(=O)C(Cl)Cl`, for which the result in test [1], in test [2], in [3], in test [4], in test [5] and in test [6] was inactive. Also, the result in [7], in test [8], in test [9], in test [10], in [11] and in [12] was inactive. Besides, the outcome in test [13], in test [14], in [15], in test [16], in test [17] and in [18] was inactive. Further, the outcome in [19] and in test [20] was inactive.
As to `COCC(=O)N(c1c(C)cccc1C)N1CCOC1=O`, the result in test [1], in test [2], in [3], in test [4], in [5] and in [6] was inactive. For the same compound, the outcome in test [7], in test [8], in [9], in [10], in [11] and in test [12] was inactive. Further, the result in test [13], in [14], in test [15], in test [16], in test [17] and in test [18] was inactive. The result in [19] and in test [20] was inactive.
Regarding `O=[N+]([O-])C=Cc1ccccc1`, the AC50 is 12.1 µM (active) in test [1]; 27.6 µM (active) in test [2]; 10.9 µM (active) in test [3]; 20 µM (active) in test [4]; 2.63 µM (active) in [5]; 4.35 µM (active) in test [7]. Besides, the AC50 in [8] is 596 nM (active); in test [9], 20 µM (active); in test [10] it was 13 µM (active); in [11] it was 2.4 µM (active); in test [12], 3.96 µM (active); in [13], 1.41 µM (active). Further, the AC50 in [14] was 4.03 µM (active); in test [15], 6.18 µM (active); in test [16] it was 3.05 µM (active); in test [17], 10.2 µM (active); in test [18], 5.97 µM (active); in [19] it was 11 µM (active). The AC50 in test [20] is 10.8 µM (active). Also, the result in test [6] was inactive.

(Values after PubChem BioAssay (EPA / NIEHS).)
